Measurements reported in PubChem BioAssay AID1159580 (chemical genetic matrix, 2015).
In all, about 5,500 compounds went through this assay and about 2,000 (36%) were called active. Not shown: some 18% with an inconclusive outcome. No stated cut-off is given here; in the data, active means normalized growth mostly below about 0.91 (no sharp cut-off); inconclusive means no clear call, values can overlap the other calls; inactive means mostly above about 0.92. The list shows a part of the results.

Test: chemical genetic growth profiling, strain panel (AID 1159580);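 further: tested at 20 µM; growth read once vehicle control cultures reached saturation at 30 °C; 1 = growth at the plate median or of vehicle wells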
Settings: growth OD
[1] = S. cerevisiae deletion strains, locus YAL013W, strain DEP1, stronger effect = lower value
[2] = S. cerevisiae deletion strains, locus YBR229C, strain ROT2, stronger effect = lower value
[3] = S. cerevisiae deletion strains, locus YDL101C, strain DUN1, stronger effect = lower value
[4] = S. cerevisiae deletion strains, locus YDL134C, strain PPH21, stronger effect = lower value
[5] = S. cerevisiae deletion strains, locus YDR150W, strain NUM1, stronger effect = lower value
[6] = S. cerevisiae deletion strains, locus YEL061C, strain CIN8, stronger effect = lower value
[7] = S. cerevisiae deletion strains, locus YGR078C, strain PAC10, stronger effect = lower value
[8] = S. cerevisiae deletion strains, locus YHR030C, strain SLT2, stronger effect = lower value
[9] = S. cerevisiae deletion strains, locus YJR043C, strain POL32, stronger effect = lower value
[10] = S. cerevisiae deletion strains, locus YJR075W, strain HOC1, stronger effect = lower value
[11] = S. cerevisiae deletion strains, locus YKL190W, strain CNB1, stronger effect = lower value
[12] = S. cerevisiae deletion strains, locus YLR039C, strain RIC1, stronger effect = lower value
[13] = S. cerevisiae deletion strains, locus YLR058C, strain SHM2 (second series), stronger effect = lower value
[14] = S. cerevisiae deletion strains, locus YLR085C, strain ARP6, stronger effect = lower value
[15] = S. cerevisiae deletion strains, locus YLR262C, strain YPT6, stronger effect = lower value
[16] = S. cerevisiae deletion strains, locus YML094W, strain GIM5, stronger effect = lower value
[17] = S. cerevisiae deletion strains, locus YMR219W, strain ESC1, stronger effect = lower value
[18] = S. cerevisiae deletion strains, locus YMR263W, strain SAP30, stronger effect = lower value
[19] = S. cerevisiae deletion strains, locus YMR307W, strain GAS1, stronger effect = lower value
[20] = S. cerevisiae deletion strains, locus YNL128W, strain TEP1, stronger effect = lower value
[21] = S. cerevisiae deletion strains, locus YNL153C, strain GIM3, stronger effect = lower value
[22] = S. cerevisiae deletion strains, locus YNL298W, strain CLA4 (second series), stronger effect = lower value
[23] = S. cerevisiae deletion strains, locus YNL322C, strain KRE1, stronger effect = lower value
[24] = S. cerevisiae deletion strains, locus YNR030W, strain Alg12, stronger effect = lower value
[25] = S. cerevisiae deletion strains, locus YOL006C, strain TOP1, stronger effect = lower value
[26] = S. cerevisiae deletion strains, locus YPL055C, strain LGE1, stronger effect = lower value
[27] = S. cerevisiae deletion strains, locus YPL241C, strain CIN2, stronger effect = lower value
[28] = S. cerevisiae deletion strains, locus YPR135W, strain CTF4, stronger effect = lower value

Measured: normalized growth

CC(=O)CC(=O)Nc1ccccc1Cl
inactive: [1] 1 | [2] 0.997 | [3] 0.979 | [4] 0.998 | [5] 0.97 | [6] 1.02 | [7] 0.993 | [8] 0.966 | S. cerevisiae deletion strains, locus YJL187C, strain SWE1, stronger effect = lower value 0.995 | [9] 0.982 | [10] 1.03 | [11] 1.01 | [12] 0.993 | [13] 1.01 | [14] 0.967 | [15] 1.02 | [16] 1.02 | [17] 0.993 | [18] 0.999 | [19] 0.947 | [20] 0.987 | [21] 1.02 | [22] 1 | [23] 0.992 | [24] 1 | [25] 1.01 | [26] 1 | [27] 0.978 | [28] 0.925 | S. cerevisiae strains, strain wild type, stronger effect = lower value 0.971

Cc1cccc2c1N(C(=S)Nc1ccccc1Cl)CCC2
inactive: [1] 0.966 | [3] 0.972 | [5] 1.01 | S. cerevisiae deletion strains, locus YGR229C, strain SMI1, stronger effect = lower value 0.997 | [9] 0.997 | [13] 0.95 | [18] 0.915 | [20] 0.914 | [23] 0.989 | [24] 0.906 | [26] 0.93 | [27] 0.859
active: [2] 0.821 | S. cerevisiae deletion strains, locus YCL061C, strain MRC1, stronger effect = lower value 0.898 | [4] 0.911 | [6] 0.845 | [7] 0.907 | [8] 0.331 | S. cerevisiae deletion strains, locus YHR087W, strain rtc3, stronger effect = lower value 0.787 | [10] 0.876 | [11] 0.648 | [12] 0.439 | [14] 0.602 | [15] 0.406 | [16] 0.712 | [17] 0.851 | [19] 0.219 | [21] 0.913 | [22] 0.582 | [25] 0.508 | [28] 0.273

CN1CCc2cccc(Cl)c2CC1
inactive: [1] 0.986 | S. cerevisiae deletion strains, locus YAL040C, strain CLN3, stronger effect = lower value 1 | S. cerevisiae deletion strains, locus YCL061C, strain MRC1 (second series), stronger effect = lower value 1.01 | S. cerevisiae deletion strains, locus YDR363W, strain ESC2, stronger effect = lower value 1 | S. cerevisiae deletion strains, locus YER002W, strain NOP16, stronger effect = lower value 1 | [10] 0.993 | [19] 1.01 | S. cerevisiae deletion strains, locus YNL175C, strain NOP13, stronger effect = lower value 1.01 | S. cerevisiae deletion strains, locus YNL197C, strain WHI3, stronger effect = lower value 1.01 | S. cerevisiae deletion strains, locus YNL224C, strain SQS1, stronger effect = lower value 1 | [23] 1 | S. cerevisiae deletion strains, locus YOR083W, strain WHI5 (second series), stronger effect = lower value 1.01 | [26] 0.998
